According to PubChem BioAssay:
Calls of active or inactive are those of the source.

What was measured:
[1] = small molecules captured by biotinylated probe aFSTL3 – biochemical, small-molecule microarray, fluorescence 635/667, stem cell growth factor project, primary screen (AID 1064); details: higher = more signal;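 also: measures binding of the biotinylated anti-FSTL3 antibody to printed compounds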
[2] = binders from COS7 lysate, DM2A8 probe, primary screen, torsin A project, cell lysate, small-molecule microarray, fluorescence 635/667 (AID 1065); details: higher = more signal, COS7 lysate expressing mutant human TOR1A
[3] = small molecules captured by biotinylated probe aFGF2 – biochemical, small-molecule microarray, fluorescence 635/667, stem cell growth factor project, primary screen (AID 1067); details: higher = more signal;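 also: measures binding of biotinylated aFGF2 protein to printed compounds on slides; z-score merges feature fluorescence and signal-to-noise across triplicate slides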
[4] = small molecules captured by biotinylated probe aFGF10 – biochemical, small-molecule microarray, fluorescence 635/667, stem cell growth factor project, primary screen (AID 1071); details: higher = more signal;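 also: score merges 667 nm spot intensity and signal to noise from triplicate slides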
[5] = molecular target: Neurogenic locus notch homolog protein 2 (Homo sapiens) (UniProt Q04721); experiment: small molecules binding Notch2 protein – biochemical, small-molecule microarray, 635 nm fluorescence, stem cell growth factors, primary screen (AID 1073); details: higher = more signal
[6] = molecular target: Pro-neuregulin-1, membrane-bound isoform (Homo sapiens) (UniProt Q02297); experiment: small molecules binding neuregulin-1 protein – biochemical, small-molecule microarray, fluorescence 635/667, psychiatric disease protein project, primary screen (AID 1075); details: NRG1 binding, 635 nm fluorescence, higher = more signal;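 also: score combines 667 nm spot fluorescence with signal to noise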
[7] = system: Neuregulin-1 EGF-like domain; experiment: small molecules binding NRG1 EGF domain – biochemical, small-molecule microarray, 635 nm fluorescence, primary screen (AID 1081); details: higher = more signal;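 also: binding of the protein to compounds printed on small-molecule microarray slides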
[8] = FRG1 expression reporter modulators in myotubes – cell-based, C2C12 myotubes, firefly/Renilla luciferase, luminescence, FRG1 inhibition for FSHD, primary screen (AID 1084); details: FRG1 promoter luciferase, higher = more signal, called active from +8 up or from −8 down
[9] = small molecules captured by biotinylated probe aFST – biochemical, small-molecule microarray, fluorescence 635/667, stem cell growth factor project, primary screen (AID 1086); details: higher = more signal;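 also: score merges 667 nm fluorescence with signal-to-noise of each printed compound spot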
[10] = binders of probe aHhip on microarray, primary screen, stem cell growth factor project, biochemical, small-molecule microarray, fluorescence 635/667 (AID 1087); details: higher = more signal;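 also: score merges spot fluorescence at 667nm with spot signal to noise ratio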

Pro-neuregulin-1, membrane-bound isoform (Homo sapiens), sequence (Q02297 whole entry, looked up, the tested form may be a part, canonical isoform): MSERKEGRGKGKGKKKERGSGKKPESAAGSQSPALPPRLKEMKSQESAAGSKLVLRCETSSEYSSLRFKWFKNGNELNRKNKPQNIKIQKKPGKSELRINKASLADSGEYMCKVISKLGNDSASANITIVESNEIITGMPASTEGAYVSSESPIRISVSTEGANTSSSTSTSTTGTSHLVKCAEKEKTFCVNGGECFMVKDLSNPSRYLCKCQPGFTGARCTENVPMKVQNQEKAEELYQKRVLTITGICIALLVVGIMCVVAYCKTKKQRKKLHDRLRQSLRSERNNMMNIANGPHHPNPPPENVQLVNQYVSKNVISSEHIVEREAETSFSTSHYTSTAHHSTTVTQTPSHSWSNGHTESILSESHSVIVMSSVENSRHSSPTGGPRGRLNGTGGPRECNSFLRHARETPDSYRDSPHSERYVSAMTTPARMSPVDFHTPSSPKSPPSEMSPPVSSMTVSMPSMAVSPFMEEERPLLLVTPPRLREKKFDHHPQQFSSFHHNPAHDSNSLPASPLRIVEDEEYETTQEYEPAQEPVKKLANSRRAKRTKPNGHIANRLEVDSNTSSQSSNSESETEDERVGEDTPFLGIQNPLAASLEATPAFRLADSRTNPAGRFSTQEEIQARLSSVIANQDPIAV
Neurogenic locus notch homolog protein 2 (Homo sapiens), sequence (Q04721 whole entry, looked up, canonical isoform): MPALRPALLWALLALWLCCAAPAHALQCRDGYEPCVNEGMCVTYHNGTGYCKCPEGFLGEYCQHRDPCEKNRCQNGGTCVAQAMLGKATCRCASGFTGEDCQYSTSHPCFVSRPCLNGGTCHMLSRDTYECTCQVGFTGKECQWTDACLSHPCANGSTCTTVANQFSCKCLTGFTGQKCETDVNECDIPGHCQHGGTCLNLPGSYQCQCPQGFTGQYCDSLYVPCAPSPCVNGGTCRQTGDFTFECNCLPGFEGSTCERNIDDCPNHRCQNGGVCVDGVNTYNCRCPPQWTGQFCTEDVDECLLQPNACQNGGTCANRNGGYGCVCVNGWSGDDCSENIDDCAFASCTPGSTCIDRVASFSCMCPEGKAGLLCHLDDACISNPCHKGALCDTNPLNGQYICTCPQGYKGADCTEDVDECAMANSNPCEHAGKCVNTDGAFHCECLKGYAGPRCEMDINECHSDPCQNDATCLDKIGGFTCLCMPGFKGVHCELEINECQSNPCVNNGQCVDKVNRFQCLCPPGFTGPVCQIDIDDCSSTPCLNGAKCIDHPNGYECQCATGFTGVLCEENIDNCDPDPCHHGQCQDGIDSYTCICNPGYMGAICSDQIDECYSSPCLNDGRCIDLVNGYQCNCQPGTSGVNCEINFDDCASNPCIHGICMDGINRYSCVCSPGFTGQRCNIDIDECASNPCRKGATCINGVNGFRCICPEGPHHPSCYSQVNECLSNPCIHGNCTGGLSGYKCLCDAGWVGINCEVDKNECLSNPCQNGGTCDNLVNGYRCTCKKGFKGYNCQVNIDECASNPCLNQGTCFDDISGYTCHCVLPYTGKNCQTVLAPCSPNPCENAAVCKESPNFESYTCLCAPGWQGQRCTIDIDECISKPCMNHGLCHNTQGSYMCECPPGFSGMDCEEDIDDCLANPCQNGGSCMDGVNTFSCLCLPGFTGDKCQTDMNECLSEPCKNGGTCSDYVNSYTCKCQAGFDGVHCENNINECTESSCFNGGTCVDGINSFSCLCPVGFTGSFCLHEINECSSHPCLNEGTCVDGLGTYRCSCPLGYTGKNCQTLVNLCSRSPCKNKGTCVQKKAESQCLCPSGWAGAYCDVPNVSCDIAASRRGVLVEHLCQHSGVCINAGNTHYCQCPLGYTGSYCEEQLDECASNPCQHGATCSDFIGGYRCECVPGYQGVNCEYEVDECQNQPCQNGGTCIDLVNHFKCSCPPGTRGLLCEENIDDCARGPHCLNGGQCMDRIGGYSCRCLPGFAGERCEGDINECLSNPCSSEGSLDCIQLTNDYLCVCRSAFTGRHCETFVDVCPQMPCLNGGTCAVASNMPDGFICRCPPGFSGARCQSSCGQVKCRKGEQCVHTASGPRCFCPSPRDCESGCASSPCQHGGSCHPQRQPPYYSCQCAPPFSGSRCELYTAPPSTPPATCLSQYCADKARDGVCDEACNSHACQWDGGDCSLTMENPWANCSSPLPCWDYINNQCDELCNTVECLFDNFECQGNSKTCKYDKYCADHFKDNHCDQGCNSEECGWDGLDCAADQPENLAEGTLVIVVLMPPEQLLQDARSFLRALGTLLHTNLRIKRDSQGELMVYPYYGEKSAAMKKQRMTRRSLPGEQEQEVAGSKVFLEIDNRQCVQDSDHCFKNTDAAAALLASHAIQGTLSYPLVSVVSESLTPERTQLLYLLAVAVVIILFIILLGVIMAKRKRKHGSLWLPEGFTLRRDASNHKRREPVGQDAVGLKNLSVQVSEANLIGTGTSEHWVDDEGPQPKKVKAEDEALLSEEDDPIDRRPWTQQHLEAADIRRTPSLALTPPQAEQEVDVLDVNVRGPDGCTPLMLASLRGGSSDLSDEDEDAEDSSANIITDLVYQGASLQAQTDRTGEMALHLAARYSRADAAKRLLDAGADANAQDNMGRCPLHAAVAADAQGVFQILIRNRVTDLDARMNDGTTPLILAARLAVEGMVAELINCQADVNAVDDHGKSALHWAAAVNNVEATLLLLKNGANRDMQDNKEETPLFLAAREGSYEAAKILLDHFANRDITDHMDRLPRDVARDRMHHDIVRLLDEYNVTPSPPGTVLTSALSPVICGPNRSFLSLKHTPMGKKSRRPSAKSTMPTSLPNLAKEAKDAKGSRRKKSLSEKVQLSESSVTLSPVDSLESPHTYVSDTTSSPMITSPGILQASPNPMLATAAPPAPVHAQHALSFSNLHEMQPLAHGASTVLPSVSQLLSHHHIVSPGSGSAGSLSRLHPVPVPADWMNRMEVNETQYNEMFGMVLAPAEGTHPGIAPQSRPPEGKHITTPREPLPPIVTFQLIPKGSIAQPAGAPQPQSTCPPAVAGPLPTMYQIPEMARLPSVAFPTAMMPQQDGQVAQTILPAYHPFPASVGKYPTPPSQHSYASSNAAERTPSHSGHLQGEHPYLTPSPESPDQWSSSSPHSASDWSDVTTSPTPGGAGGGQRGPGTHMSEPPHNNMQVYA

Compound	composite z-score [1]	composite z-score [2]	composite z-score [3]	composite z-score [4]	composite z-score [5]	composite z-score [6]	composite z-score [7]	z-score [8]	composite z-score [9]	composite z-score [10]
CC(C)CON=C1C[C@@H](O)[C@@H](O)[C@@H]2[C@@H]3C(=O)N(c4cccc(Oc5ccccc5)c4)C(=O)[C@@H]3CC[C@@H]12	-0.509	0.14	-0.13	0.206	0.336	0.61	1.1	-1.18 (inactive)	-0.129	0.0373
CO[C@H]1COC(=O)CC=C[C@@H](C)[C@H](NS(=O)(=O)c2ccc(C)cc2)COC(=O)CCC[C@@H]1C	-0.366	0.906	-0.154	0.21	0.18	-0.25	0.185	0.408 (inactive)	-0.225	-0.635
COc1ccc(O[C@H]2C=C[C@@H](c3ccccc3)O[C@@H]2CON=C(C)CCN2CCc3nc(-c4ccccc4)c(-c4ccccc4)cc3C2)cc1	-0.311	0.183	-0.0909	-0.631	-0.167	0.617	-0.0088	0.282 (inactive)	0.371	0.136
CCOC(=O)[C@H](CC(C)C)NC(=O)CCC1CC(OC(=O)NCc2cccc3ccccc23)CC2(CCCC(COC(=O)NCCCN3CCCC3=O)O2)O1 (stereo not given in full)	-0.494	0.129	-0.131	0.208	0.755	0.466	0.953	1.74 (inactive)	0.253	-0.212
O=C1CCCC(C2=CCCCC2=O)C1 (stereo not given)	-0.31	0.213	-0.0895	0.0787	0.312	-0.3	0.165	0.222 (inactive)	0.0915	0.157
CO[C@@H]1COC(=O)[C@@H](C)COC(=O)[C@@H](C)NC(=O)CC=C[C@@H]1C	-0.538	0.544	-0.133	0.231	0.198	-0.308	0.675	0.156 (inactive)	-0.235	-0.342
CON=CC[C@@H]1C=C[C@H](OC(C)=O)[C@@H](COC(C)=O)O1	-0.043	0.0682	-0.0006	0.119	0.255	-0.189	-0.686	0.41 (inactive)	0.143	0.151
Cc1ccc(S(=O)(=O)N[C@@H]2COC(=O)[C@@H](C)COC(=O)CC=C[C@H]2C)cc1	-0.305	0.155	-0.0777	0.259	0.672	-0.126	0.167	0.204 (inactive)	0.045	0.251
COC(=O)CC=C[C@@H](C)[C@@H](C=NOC[C@@H](O)[C@H]1O[C@@H]2OC(C)(C)O[C@@H]2[C@H]1O)NS(=O)(=O)c1ccc(C)cc1	-0.383	0.746	-0.171	0.347	0.463	-0.0399	-0.124	0.703 (inactive)	0.155	-0.641
CO[C@@H]1COC(=O)CC=C[C@@H](C)[C@H](OC)COC(=O)[C@@H](C)COC(=O)CC=C[C@H]1C	-0.404	0.812	0.553	-0.552	-1.27	-0.245	-0.844	-0.182 (inactive)	-0.387	0.312
CC(C)(C)N1C(=O)[C@H]2[C@H]3[C@H](O)[C@H](O)CC(=NO[C@@H]4O[C@H](CO)[C@@H](O)[C@H](O)[C@H]4O)[C@H]3CC[C@H]2C1=O	-0.477	0.128	-0.17	0.569	0.45	0.947	0.389	0.599 (inactive)	0.263	-0.0994
CC(C)(C)N1C(=O)[C@H]2[C@H]3[C@H](O)[C@H](O)CC(=NOCc4ccccc4)[C@H]3CC[C@H]2C1=O	1.55	0.636	-0.0006	-0.0753	-0.224	-0.102	-0.559	0.431 (inactive)	0.687	-0.119
C#CCCCON=C1C[C@@H](O)[C@@H](O)[C@@H]2[C@@H]3C(=O)N(Cc4ccccc4)C(=O)[C@@H]3CC[C@@H]12	-0.19	0.421	-0.0887	0.0443	0.181	0.0645	-0.816	-0.211 (inactive)	0.53	0.0176
CCOC(=O)[C@H](Cc1ccccc1)NC(=O)CCC1CC(OC(=O)NCCc2ccc(F)cc2)CC2(CCCC(COC(=O)NCc3ccccc3)O2)O1 (stereo not given in full)	-0.434	-0.0986	-0.0887	0.854	0.679	0.331	0.903	0.292 (inactive)	0.0791	-0.0994
CC(C)(C)N1C(=O)[C@H]2[C@H]3[C@H](O)[C@H](O)CC(=O)[C@H]3CC[C@H]2C1=O	-0.635	1.21	-0.107	0.295	0.967	0.354	0.725	-0.0954 (inactive)	0.115	-0.134
CCOC(=O)[C@H](CC(C)C)NC(=O)CCC1CC(OC(=O)NCCc2ccc(F)cc2)CC2(CCCC(COC(=O)NCCc3ccccc3OC)O2)O1 (stereo not given in full)	-0.329	0.0726	-0.0806	0.363	0.41	1.08	0.577	0.617 (inactive)	0.216	-0.134
CO[C@@H]1COC(=O)[C@H](CCSC)NC(=O)CC=C[C@@H](C)COC(=O)CCC[C@H]1C	-0.994	2.94	-0.167	0.114	-0.559	-1.28	1.15	0.0651 (inactive)	1.41	-0.161
